Source: PubChem BioAssay AID651823 (Broad Institute, 2012)
This is one part of the list. No stated cut-off is given here; in the data, active means max delta Tm above about 0.48 degrees C; inactive means the rest.

Biological target: Kelch-like ECH-associated protein 1 (Homo sapiens) (UniProt Q14145)
Assay: Tm shift of Keap1 Kelch upon compound binding – biophysical, thermal shift, RT-PCR instrument, cherry-pick, dose response (AID 651823)
Conditions: active compounds read high; at 50 µM unless noted

Chain of Kelch-like ECH-associated protein 1 (Homo sapiens) (Q14145 whole entry, looked up): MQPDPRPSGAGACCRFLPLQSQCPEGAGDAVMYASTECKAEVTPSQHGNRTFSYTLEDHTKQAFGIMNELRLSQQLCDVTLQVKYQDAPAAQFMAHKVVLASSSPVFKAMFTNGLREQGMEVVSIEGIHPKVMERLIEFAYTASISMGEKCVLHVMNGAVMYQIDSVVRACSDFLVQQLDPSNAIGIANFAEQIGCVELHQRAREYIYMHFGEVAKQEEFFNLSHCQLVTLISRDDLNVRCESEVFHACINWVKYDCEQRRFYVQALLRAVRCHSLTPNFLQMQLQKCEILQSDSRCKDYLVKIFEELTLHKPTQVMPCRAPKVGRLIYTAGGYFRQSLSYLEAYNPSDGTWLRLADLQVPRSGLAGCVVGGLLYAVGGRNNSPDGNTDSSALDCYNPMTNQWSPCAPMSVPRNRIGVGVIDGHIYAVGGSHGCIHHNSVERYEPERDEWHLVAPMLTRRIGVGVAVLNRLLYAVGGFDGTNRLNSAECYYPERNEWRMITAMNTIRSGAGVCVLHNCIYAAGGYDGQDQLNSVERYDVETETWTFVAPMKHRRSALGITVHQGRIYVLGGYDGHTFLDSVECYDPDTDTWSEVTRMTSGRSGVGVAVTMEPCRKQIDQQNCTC

Max delta Tm, inactive:
O=C(Nc1ccccn1)C1CCN(S(=O)(=O)c2ccc3c(c2)OCCO3)CC1 -0.17 °C [at 0.38 µM]
CCCC1OC23CCCCC2C(C#N)(C#N)C1(C#N)C(=N)O3 (stereo not drawn) -0.1 °C [at 0.38 µM]
CN(CCOc1ccc(CC2SC(=O)NC2=O)cc1)c1ccccn1 (stereo not drawn) -0.09 °C [at 0.8 µM]
